Reference: the supplement of paper PMC12067926

Columns and labels:
Test in all cases: relative growth (AUC of 72 h growth curve relative to DMSO control, dAUC) (ratio); higher = more growth (less inhibition), active = hit call of the paper
Settings in all cases: 20 µM;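 active = growth AUC significantly below the DMSO wells by Dunnett test; inactive = the rest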
[1] = system: Aeromonas 1 (Aeromonas sp. AE235)
Procedure, shortened: (§1)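 For relative growth (dAUC), the spline-integrated area under the growth curve was divided by the mean of the DMSO controls. Results were averaged over three biological replicates. Each replicate used a 1:100 dilution, into 96-well plates holding each chemical at 20 µM (1% DMSO), of isolates from Icelandic stream sediments and Silwood Park soil or whole sediment communities that had been grown to carrying capacity in Luria–Bertani medium. Plates were shaken briefly before each hourly A600 reading over 72 h.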

[2] = system: Aeromonas 2 (Aeromonas sobria)
Procedure, shortened: as §1

[3] = system: Aeromonas 3 (Aeromonas popoffii)
Procedure, shortened: as §1

[4] = system: Argrobacterium 1 (Agrobacterium sp.)
Procedure, shortened: as §1

[5] = system: Arthrobacter 1 (Arthrobacter humicola)
Procedure, shortened: as §1

[6] = system: Arthrobacter 2 (Arthrobacter humicola)
Procedure, shortened: as §1

[7] = system: Arthrobacter 3 (Arthrobacter sp.)
Procedure, shortened: as §1

[8] = system: Community 10
Procedure, shortened: as §1

[9] = system: Community 4
Procedure, shortened: as §1

[10] = system: Community 6
Procedure, shortened: as §1

[11] = system: Community 7
Procedure, shortened: as §1

[12] = system: Community 8
Procedure, shortened: as §1

[13] = system: Community 9
Procedure, shortened: as §1

[14] = system: Flavobacterium 1 (Flavobacterium glaciei)
Procedure, shortened: as §1

[15] = system: Flavobacterium 2 (Flavobacterium succinicans)
Procedure, shortened: as §1

[16] = system: Hymenobacter 1 (Hymenobacter glaciei)
Procedure, shortened: as §1

[17] = system: Microbacterium 1 (Microbacterium arborescens)
Procedure, shortened: as §1

[18] = system: Neobacillus 1 (Neobacillus soli)
Procedure, shortened: as §1

[19] = system: Oryzobacter 1 (Oryzobacter terrae)
Procedure, shortened: as §1

[20] = system: Paenibacillus 1 (Paenibacillus castaneae)
Procedure, shortened: as §1

Measured: relative growth

CC1(C)[C@H](/C=C(\Cl)C(F)(F)F)[C@@H]1C(=O)OC(C#N)c1cccc(Oc2ccccc2)c1 (stereo not given in full)
inactive: [1] 0.951 | [2] 0.993 | [3] 1.04 | [4] 1.07 | [5] 1.28 | [6] 0.838 | [7] 0.955 | [8] 0.816 | [9] 0.998 | [10] 1.03 | [11] 1.19 | [12] 1.09 | [13] 0.956 | [14] 0.836 | [15] 0.995 | [16] 1.06 | [17] 0.995 | [18] 0.958 | [19] 1.11 | [20] 0.889

CCc1nn(C)c(C(=O)NCc2ccc(Oc3ccc(C)cc3)cc2)c1Cl
inactive: [1] 1.03 | [2] 1.06 | [3] 1.05 | [4] 1.02 | [5] 1.04 | [6] 0.892 | [7] 1.02 | [8] 0.804 | [9] 0.865 | [10] 0.897 | [11] 1.02 | [12] 1.03 | [13] 0.885 | [14] 1 | [15] 1.04 | [16] 0.992 | [17] 1.02 | [18] 1.05 | [19] 0.988 | [20] 1

CCCN(CCC)C(=O)SCc1ccccc1
inactive: [1] 1.03 | [2] 1.02 | [3] 1 | [4] 1.04 | [5] 1.05 | [6] 0.932 | [7] 1.02 | [8] 0.888 | [9] 0.997 | [10] 0.996 | [11] 1.01 | [12] 1.08 | [13] 1.03 | [14] 0.979 | [15] 0.952 | [16] 1.15 | [17] 1.05 | [18] 1.02 | [19] 1.08 | [20] 1.01

C[N+](C)(C)CCCl
inactive: [1] 0.996 | [2] 0.944 | [3] 0.977 | [4] 1.01 | [5] 1.05 | [6] 1 | [7] 0.987 | [8] 0.819 | [9] 0.978 | [10] 0.92 | [11] 0.749 | [12] 0.988 | [13] 1.01 | [14] 1.09 | [15] 0.996 | [16] 0.977 | [17] 0.994 | [18] 0.993 | [19] 1.05 | [20] 0.97

O=C1c2ccccc2C(=O)N1SC(Cl)(Cl)Cl
inactive: [1] 1.04 | [2] 0.951 | [3] 0.992 | [4] 1.04 | [5] 1.04 | [6] 0.994 | [7] 1.1 | [8] 0.818 | [9] 0.962 | [10] 0.721 | [11] 0.943 | [12] 0.913 | [13] 1.01 | [14] 1.05 | [15] 0.983 | [16] 1.11 | [17] 1.02 | [18] 1.07 | [19] 0.988 | [20] 1.02

COC(=O)N(C(=O)N1CO[C@@]2(C(=O)OC)Cc3cc(Cl)ccc3C2=N1)c1ccc(OC(F)(F)F)cc1
inactive: [1] 0.96 | [2] 0.963 | [3] 0.971 | [4] 1.03 | [5] 1 | [6] 0.972 | [7] 1.02 | [8] 0.878 | [9] 1.03 | [10] 0.974 | [11] 1.01 | [12] 1.02 | [13] 1.01 | [14] 1.1 | [15] 0.979 | [16] 1.05 | [17] 1.04 | [18] 1.03 | [19] 1.09 | [20] 0.948

COc1ncc(F)c2nc(S(=O)(=O)Nc3c(F)cccc3F)nn12
inactive: [1] 1.06 | [2] 1.02 | [3] 1.07 | [4] 0.953 | [5] 1.03 | [6] 1.11 | [7] 1.03 | [8] 1.04 | [9] 1.05 | [10] 1.05 | [11] 0.948 | [12] 1.04 | [13] 1.11 | [14] 1.03 | [15] 1.06 | [16] 1.06 | [17] 1.03 | [18] 1.04 | [19] 1 | [20] 1.06
